# High-throughput results deposited in PubChem by The Scripps Research Institute Molecular Screening Center.
# Rows were chosen to be rich in hits. Some 4.8% of all compounds tested hit in one or more screens of this group.
# hgDAF12 agonist: H. glycines DAF-12 receptor agonists, primary screen, cell-based, luminescence, HEK293, GAL4 fusion, UAS-luciferase; Nuclear hormone receptor DAF-12 (Heterodera glycines), GAL4 fusion; HEK293 GAL4-hgDAF12 UAS-luciferase reporter, agonist luminescence; normalized to butyrate control; activation, % at 6.8 µM; actives 1.8% (n = 370,000); AID 687014, 2013;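 active means activation above a cutoff set at the mean of all screened compounds plus 3 SD, cut at about 10% in these data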;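 further: 0% = DMSO wells and 100% = sodium butyrate wells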
# SMARCA2 act: SMARCA2 (BRM) function activators, primary screen, cell-based, luminescence, high throughput; activation, % at 9.1 µM; MG213 cells, MMTV-luciferase reporter, dexamethasone, overnight; actives 1% (n = 370,000); in the data active means activation above about 7.8%;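 further: 0% = vehicle wells and 100% = reference activator wells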
# ssDAF12 agonist: S. stercoralis DAF-12 nuclear receptor activators, primary screen, cell-based, luminescence, HEK293, GRIP1 co-expression, lit1-tk-luc | actives 1% (n = 370,000) | Nuclear hormone receptor DAF-12 (Strongyloides stercoralis) | activation, % at 6.8 µM | HEK293 ssDAF-12/GRIP1 lit1-tk-luc reporter; % of 3 µM dafachronic acid response;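 active means activation above the mean over all tested compounds plus 3 SD, cut at about 0.9% in these data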;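 further: 0% = DMSO-only wells and 100% = 3 µM delta7-dafachronic acid wells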
# DAX1 inh-1: DAX1 (NR0B1) inhibitors on StAR promoter, primary screen, cell-based, luminescence, SF-1 (NR5A1), full-length DAX-1; AID 652010, 2013; HEK293T StAR-luciferase reporter, SF-1/DAX-1 repression relief; inhibition, % at 6.8 µM; actives 1.1% (n = 370,000);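 active means inhibition above the mean over all tested compounds plus 3 SD, cut at about 3.6% in these data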;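 further: 0% = DAX-1 cells with DMSO and 100% = cells lacking DAX-1 with DMSO; higher inhibition means more luminescence from relief of DAX-1 repression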
# DAX1 inh-2: DAX1 (NR0B1) inhibitors, primary screen, cell-based, HEK293, Gal4-DAX1, luciferase luminescence; AID 504766, 2011; HEK293 Gal4-DAX1 luciferase reporter; actives 0.99% (n = 340,000); inhibition, % at 6.75 µM; Nuclear receptor subfamily 0 group B member 1 (Homo sapiens), P51843;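 active means inhibition above the mean over all tested compounds plus 3 SD, cut at about 4.2% in these data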;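 further: 0% = DAX1-transfected cells with DMSO and 100% = empty-vector control cells with DMSO; inhibition shows as a rise in luminescence from relieved DAX1 repression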
# Target sequence (P51843 207-470 limits assumed): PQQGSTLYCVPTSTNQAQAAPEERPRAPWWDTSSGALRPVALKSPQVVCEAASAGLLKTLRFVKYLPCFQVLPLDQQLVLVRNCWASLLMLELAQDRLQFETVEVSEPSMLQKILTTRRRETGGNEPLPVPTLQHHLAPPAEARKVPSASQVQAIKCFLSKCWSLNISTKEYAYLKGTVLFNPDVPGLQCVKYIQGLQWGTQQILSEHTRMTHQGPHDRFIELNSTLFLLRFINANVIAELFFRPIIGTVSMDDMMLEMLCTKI
# hcDAF-12 act: H. contortus DAF-12 nuclear receptor activators, primary screen, cell-based, luminescence, HEK293, lit1-tk-luc reporter; HEK293 hcDAF-12 lit1-tk-luc reporter; 0% DMSO, 100% Δ7-dafachronic acid; activation, % at 6.8 µM; actives 1.4% (n = 370,000); AID 652067, 2013;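 active means activation above the mean of all tested compounds plus 3 SD, cut at about 5.5% in these data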;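 further: 100% = response to 3 µM Δ7-dafachronic acid high control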
# SMARCA2 conf: SMARCA2 (BRM) function activators, confirmation, cell-based, luminescence, triplicate. shares compounds with SMARCA2 act. MG213 cells, MMTV-luciferase with dexamethasone, overnight; MG213 cells expressing E1A, Rb sequestered; DMSO wells 0%, reference activator 100%. activation, % at 9.1 µM. actives 30% (n = 3,500). AID 652260, 2013;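 active means activation above its plate's cutoff, the mean activation of tested wells plus 3 SD, cut at about 7.9% in these data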
# GAL4-VP16 Luc: GAL4-VP16 luciferase reporter activation, counter-screen for SMARCA2 (BRM) activator project, cell-based, pG5luc, luminescence, high throughput; actives 41% (n = 3,500); AID 686939, 2013; shares compounds with SMARCA2 act; HEK293 GAL4-VP16 pG5luc reporter; scaled: DMSO wells 0%, SAHA wells 100%; activation, % at 9.1 µM;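 active means activation above the solvent-only control well mean plus 3 SD, averaged across control plates, cut at about 5.2% in these data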
# Numbers without * were called inactive; nt = not tested or not shown.
SMILES,hgDAF12 agonist,SMARCA2 act,ssDAF12 agonist,DAX1 inh-1,DAX1 inh-2,hcDAF-12 act,SMARCA2 conf,GAL4-VP16 Luc
CCc1ccc(C(=O)Nc2cccc(-c3nn[nH]n3)c2)s1,0.3,9.2*,-1.1,0.3,0.5,-0.8,-1.3,1.6
COc1cccc(CNC(=O)[C@H]2CCCN2C(=O)[C@H]2CCCN2C(=O)c2cccc(Cl)c2)c1,-0.7,-1.1,-0.6,-0.4,nt,-0.1,nt,nt
Cc1cnc(NC(=O)CN2CCN(c3ccccn3)CC2)s1,8.5,12.3*,-0.2,-0.7,1.8,0.9,21.7*,0.7
N#CCS(=O)(=O)c1cccc[n+]1[O-],-1.1,8.8*,-0.7,0.6,nt,-0.3,-4.3,1.4
O=C(CSC1=NCCS1)N1CCc2ccccc21,6.8,8.1*,-0.2,0.7,1.8,0.9,12.2*,8.4*
Cc1ccc(N(Cc2cc(=O)[nH]c3ccccc23)C(=O)C(C)C)cc1,7.7,-3.7,-0.5,0.6,4.0,1.4,nt,nt
COc1ccc(-n2nc(C(=O)NCC(=O)N3CCN(c4ccccn4)CC3)c3ccccc3c2=O)cc1,2.4,10.8*,-0.2,-0.2,1.2,1.7,5.5,2.0
C[C@@H]1C=CCCO[C@]12C(=O)N(Cc1ccccc1C(F)(F)F)c1ccccc12,-3.7,-4.7,-1.6,-0.2,nt,-2.5,nt,nt
CCCNc1ccc(C(=O)OCC)cc1[N+](=O)[O-],4.4,9.3*,-1.0,1.0,0.5,2.7,8.4*,4.4
Cc1ccc2nc(C(C)(C)C)c(Cc3ccccc3C(F)(F)F)n2c1,1.6,-3.1,-0.5,-0.3,nt,1.0,nt,nt
Cc1ccc(C(=O)/C=C/c2ccc3c(c2)OCO3)o1,-0.5,10.9*,-1.4,-0.3,0.4,5.1,9.4*,2.2
CN(Cc1ccccc1)C(=O)c1cc(-c2ccc(Br)cc2)on1,1.9,8.1*,-1.0,-0.3,-0.6,-1.8,2.5,5.3*
Cn1nnnc1SCc1ccc(C(=O)Nc2ccccc2F)cc1,4.7,3.5,-1.2,0.7,0.6,-0.4,nt,nt
CCc1noc2cc(-c3ccccc3)n(C)c(=O)c12,13.2*,9.7*,-0.4,3.1,nt,3.2,14.3*,6.8*
Cc1nc(N)sc1C(=O)N/N=C/c1ccc([N+](=O)[O-])cc1,0.3,2.3,-0.7,-0.2,nt,3.5,nt,nt
O=C1C(=Cc2cccn2-c2ccc(O)cc2)C(=O)c2ccccc21,-0.8,-0.8,-0.9,0.1,0.2,1.2,nt,nt
O=C(NC(=O)c1ccccc1)Nc1ccccn1,-1.1,-2.4,-0.8,1.6,-4.2,-0.7,nt,nt
Brc1c(CSc2nc3ccccc3o2)nc2ncccn12,6.4,-1.0,-0.6,1.5,0.1,0.1,nt,nt
O=C(OCC#CCSc1nnc(-c2ccc(Cl)cc2)o1)c1ccc(F)cc1,2.8,nt,-1.4,nt,nt,-0.3,nt,nt
